# From the supplement of paper PMC12024424
# Counter-ions that a name gives are not always drawn.
# System: Staphylococcus aureus Sa2 (MRSA, cystic fibrosis isolate)
# Test: growth reduction vs untreated control (viable cell count); higher = stronger antibacterial activity; extreme values may be limits of the assay
# Details: 0.1 mM; 24 h
# Experimental: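 Single-dose screen of the MedChem Express Drug Repurposing Library (0.1 mM, 1% DMSO) against planktonic MRSA S. aureus Sa2 (CF isolate) in TSB in 96-well plates, 37 °C aerobic, 24 h. Assays were run in triplicate and repeated twice.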
row,SMILES,growth reduction
1,O=c1ccc2ccc(O)c(O)c2o1 [Daphnetin],98%
2,Clc1ccc(CO/N=C(\Cn2ccnc2)c2ccc(Cl)cc2Cl)c(Cl)c1 [Oxiconazole nitrate],100%
3,Cc1c(C)c2c(c(C)c1O)CCC(C)(COc1ccc(CC3SC(=O)NC3=O)cc1)O2 (stereo not given) [Troglitazone],100%
4,CC1CS(=O)(=O)CCN1/N=C/c1ccc([N+](=O)[O-])o1 (stereo not given) [Nifurtimox],100%
5,CC1(C)CCC(C)(C)c2cc(NC(=O)c3ccc(C(=O)O)cc3)ccc21 [Tamibarotene],100%
6,C[C@@H](OC[C@@]1(c2ccccc2)CC[C@]2(CCC(=O)N2)CN1)c1cc(C(F)(F)F)cc(C(F)(F)F)c1 [Rolapitant],100%
7,COC(=O)N[C@H](C(=O)N1CCC[C@H]1c1nc(-c2ccc3c(c2)O[C@@H](c2ccccc2)n2c-3cc3cc(-c4c[nH]c([C@@H]5CCCN5C(=O)[C@@H](NC(=O)OC)C(C)C)n4)ccc32)c[nH]1)C(C)C [Elbasvir],100%
8,CCCCCCCCCCCCCCCC[N+](C)(C)CCN(Cc1ccc(OC)cc1)c1ncccn1 [Thonzonium (bromide)],100%
9,COc1cc([C@@H]2c3cc4c(cc3[C@@H](O[C@@H]3O[C@@H]5CO[C@@H](c6cccs6)O[C@H]5[C@H](O)[C@H]3O)[C@H]3COC(=O)[C@H]23)OCO4)cc(OC)c1O [Teniposide],100%
10,CC1(C)CC[C@]2(C(=O)O)CC[C@]3(C)[C@H](C(=O)C=C4[C@@]5(C)C=C(C#N)C(=O)C(C)(C)[C@@H]5CC[C@]43C)[C@@H]2C1 [Bardoxolone],100%
11,CCCCCCNC(=O)n1cc(F)c(=O)[nH]c1=O [Carmofur],100%
12,CCOC(=O)N1CCC(=C2c3ccc(Cl)cc3CCc3cccnc32)CC1 [Loratadine],100%
13,CCc1cc(F)c2nc(N3CCC(NC4CCOCC4)CC3)c(-c3nc(C)no3)c(C)c2c1,93%
14,COc1cc([C@H]2C(C#N)=C(N)Oc3c2ccc(N)c3N)cc(Br)c1OC [Crolibulin],100%
15,Cc1nc2c([nH]1)-c1ccccc1N(C(=O)c1ccc(NC(=O)c3ccccc3-c3ccccc3)cc1)CC2 [Conivaptan (hydrochloride)],100%
16,NC(=O)N1CCC(CC(=O)N2CCC([C@H]3c4ncc(Br)cc4CCc4cc(Cl)cc(Br)c43)CC2)CC1 [Lonafarnib],96%
17,COC1=C(OC)C(=O)C(CCCCCCCCCC[P+](c2ccccc2)(c2ccccc2)c2ccccc2)=C(C)C1=O [Mitoquinone (mesylate)],100%
18,Cc1c2c(nn1C)CSCc1cc(n(C)n1)CSc1cc(c3ccccc3c1)OCCCc1c(C(=O)O)n(C)c3c-2c(Cl)ccc13,100%
19,Nc1ccn([C@@H]2O[C@H](CO)[C@@H](O)C2(F)F)c(=O)n1 [Gemcitabine],100%
20,Cc1ccc(-n2[nH]c(C)c(N=Nc3cccc(-c4cccc(C(=O)O)c4)c3O)c2=O)cc1C [Eltrombopag],100%

row,SMILES,growth reduction
1,OCc1cc([C@@H](O)CNCCCCCCOCCOCc2c(Cl)cccc2Cl)ccc1O [Vilanterol],100%
2,Nc1ccc2cc3ccc(N)cc3nc2c1 [Proflavine (hemisulfate)],100%
3,CN(CCCCCCCCCCN(C)C(=O)Oc1cccc([N+](C)(C)C)c1)C(=O)Oc1cccc([N+](C)(C)C)c1 [Demecarium Bromide],98%
4,COc1cc2/c(=N/c3ccc(Br)cc3F)nc[nH]c2cc1OCC1CCN(C)CC1 [Vandetanib],100%
5,COc1cccc2c1C(=O)c1c(O)c3c(c(O)c1C2=O)C[C@@](O)(C(=O)CO)C[C@@H]3O[C@H]1C[C@H](N)[C@H](O)[C@H](C)O1 [Doxorubicin (hydrochloride)],100%
6,Cc1cc(O[C@@H](CCC(F)(F)F)c2ccc(C(=O)NCCC(=O)O)cc2)cc(C)c1-c1ccc(C(C)(C)C)cc1 [Adomeglivant],100%
7,N=C(N)c1ccc(OCCCCCOc2ccc(C(=N)N)cc2)cc1 [Pentamidine (isethionate)],100%
8,NC(=O)[C@@H]1CC[C@@H]2CN1C(=O)N2OS(=O)(=O)O [Avibactam (sodium)],97%
9,Cc1ccc(C(=O)c2cc(O)c(O)c([N+](=O)[O-])c2)cc1 [Tolcapone],100%
10,CN1CCN(c2ccc3nc(-c4c(N)c5c(F)cccc5[nH]c4=O)[nH]c3c2)CC1 [Dovitinib (lactate)],99%
11,CCCCCCCOc1ccc(CCC(N)(CO)CO)cc1C(F)(F)F [Amiselimod (hydrochloride)],100%
12,O=C(O)c1cc(F)c2nc(N3[C@@H]4CC[C@H]3C[C@@H](OCc3c(-c5ccccc5OC(F)(F)F)noc3C3CC3)C4)sc2c1 [Tropifexor],100%
13,CC/C(=C(/c1ccc(/C=C/C(=O)O)cc1)c1ccc2[nH]ncc2c1)c1ccc(F)cc1Cl [Brilanestrant],100%
14,NC(=O)N1c2ccccc2C[C@H](O)c2ccccc21 [Eslicarbazepine],94%
15,CC(C(=O)O)c1ccc2c(c1)CC(=O)c1ccccc1S2 (stereo not given) [Zaltoprofen],98%
16,COc1ccc(C(=O)NC2(C(=O)O)Cc3ccccc3C2)cc1OCCc1cccc(C)c1,96%
17,CNCCC(Oc1ccc(C(F)(F)F)cc1)c1ccccc1 (stereo not given) [Fluoxetine (hydrochloride)],100%
18,Fc1ccc2c(CCNCc3cccc(OCC(F)(F)C(F)F)c3)c[nH]c2c1 [Idalopirdine Hydrochloride],100%
19,CC1=C(/C=C/C(C)=C/C=C/C(C)=C/C(=O)Nc2ccc(O)cc2)C(C)(C)CCC1 [Fenretinide],100%
20,CCCCCCCC/C=C/CCCCCCCC(=O)OC[C@H]1O[C@@H](n2ccc(N)nc2=O)C(F)(F)[C@@H]1O [Gemcitabine (elaidate)],100%
